Rows were chosen to be rich in hits. Some 9.9% of all compounds tested hit in one or more screens of this group.
SW480 rereplic – DNA re-replication induction in SW480 cells. SW480 DNA re-replication, Hoechst DNA content imaging, 48 h. Potency, µM (series often up to 46.1 µM), without a hit: at the top dose re-replication activation, usual class: activators. 340,000 compounds, 1.8% hits. AID 624297; also: potency is read from the fitted curve at half-maximal effect; % of control where 0% means no effect; nearly all actives have a fitted effect of over 55% in size
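Image-based read-out: total Hoechst fluorescence of nuclei (405 nm excitation, 500-530 nm emission), with hits raising the fraction of high-intensity nuclei. SW480 colon cells incubated 48 hr with compounds at 37 C.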
KB-3-1 tox – KB-3-1 parental cell cytotoxicity. KB-3-1 viability, CellTiter-Glo ATP luminescence, 72 h. Potency, µM (highest dose often 46.1 µM), hits mostly cytotoxic. 400,000 compounds, 1.4% hits. AID 1347075; also: potency is read from the fitted curve at half-maximal effect; % is scaled to controls: 0 for no effect and ±100 for the full control effect; nearly all actives have a fitted effect of over 60% in size
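Screening of KB-3-1 cells (DMEM, 10% FBS, phenol-red free) ran from lowest to highest compound concentration; after 72 h at 37 °C viability was read luminescently and curves fitted.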
IL-1B inflam inh – inhibitors of inflammasome signaling (IL-1 beta secretion) | AID 743279 | 360,000 compounds, 4.7% hits | THP-1 LPS/ATP IL-1B secretion, AlphaLISA, 16 h; hits give low values | activity change, % at 57.5 µM; in the data active = activity change below about -50%; inconclusive = mostly about -30% to -49%; also: % is scaled to controls: 0 for no effect and ±100 for the full control effect
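Secreted IL-1B measured by AlphaLISA bead assay after 16 h compound exposure of THP-1 cells; compounds (final up to 57.5 uM) added 1 h before LPS (250 ng/mL) and ATP (1.25 mM) stimulation; lower signal means less secretion.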
KB-V1 MDR tox – KB-V1 MDR subline cytotoxicity | KB-V1 MDR cells viability, CellTiter-Glo, 72 h | Potency, µM (titrated, usually from 46.1 µM), actives largely listed as cytotoxic | 400,000 compounds, 3.4% hits; also: potency is read from the fitted curve at half-maximal effect; % is scaled to controls: 0 for no effect and ±100 for the full control effect; nearly all actives have a fitted effect of over 60% in size
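Compound-treated KB-V1 multidrug-resistant cells, 72 h, 37 degrees C; viability by CellTiter-Glo. Fitted qHTS curves give the values.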
MCF10A rerep – inducers of DNA re-replication in MCF 10A breast cells; Potency, µM (highest dose often 46.1 µM), inactives show top-dose activity, positive = re-replication, most hits filed as activators; AID 624296; MCF 10A DNA re-replication, Hoechst nuclear intensity, 48 h; 350,000 compounds, 2.9% hits; also: potency is read from the fitted curve at half-maximal effect; % of control where 0% means no effect; nearly all actives have a fitted effect of over 50% in size
The depositor's hits bear a star; i = inactive; ? = inconclusive; . = no result given; ! = a repeat was not active; [ ] = another dose, or the depositor's remark. Unless noted, calls follow the shape of the dose curve; as a rule, active = well fitted curve in the direction sought with a large enough effect; inconclusive = small, poorly fitted or top-dose-only effect, or another doubt; inactive = no such curve, though single readings can be large; an effect the other way counts as inactive or inconclusive.

SMILES	SW480 rereplic	KB-3-1 tox	IL-1B inflam inh	KB-V1 MDR tox	MCF10A rerep
Cc1ccc2nc(C)cc(Nc3ccc4c(c3)OCCO4)c2c1	2.7%[9.22 µM]	?	?	i	0.4%
Cc1nc(-c2ccccc2)cc(-c2ccccc2)n1	-17.8%	i	27.2	i	6.8%
Cc1cc(C)c(S(=O)(=O)Nc2ccccc2)c(C)c1	3.9%	i	6.8	18.4µM*	9.1%
CC(C)CNC(=O)COC(=O)c1c2c(nc3ccccc13)/C(=C/c1cccs1)CC2	3.66µM*	i	4.2	?	3.26µM*
CC(C)c1ccc(C(=O)C[N+]2(C)CCOCC2)cc1	.	i	.	i	.
N#CCCN(CCN1CCCC1)S(=O)(=O)c1ccc(-c2ccc([N+](=O)[O-])cc2)cc1	3.4%	i	26.2	i	2.5%
O=C(c1ccc(COc2ccccc2Cl)o1)N1CCN(Cc2ccc3c(c2)OCO3)CC1	-0.8%	i	-12.7	i	?
CC(C)COc1ccc(C(=O)Nc2ccc([N+](=O)[O-])cc2)cc1	-9.5%	i	0.4	i	4.3%
O=C(NCC(c1ccco1)N1CCN(c2ccccc2F)CC1)OCc1ccccc1 (stereo unspecified)	-1.6%	i	-11.1	?	20.1%
COc1ccc(CC(=O)Nc2cc(-c3nc4cccnc4s3)ccc2C)cc1	.	i	.	i	.
CCNC(=S)N1CCc2cc(OC)c(OC)cc2C1COc1ccc(F)cc1 (stereo unspecified)	-1.2%	i	-61.1*	i	-3.4%
C=CCN1CC(=O)N2C(c3ccccc3)c3[nH]c4ccccc4c3C[C@H]2C1=O (stereo partly specified)	?	6.51µM*	12.0	i	4.0%
N#Cc1c2c(c(Nc3ccccc3)n3c1nc1ccccc13)CCC2	2.9%[9.22 µM]	?	25.7	i	16.4µM*
CCCC(C(=O)NC1CCCC1)N(C(=O)Cn1nnc(-c2ccc(C)o2)n1)C1CCCC1 (stereo unspecified)	?	i	-18.4	4.11µM*	15.9%
O=C(O)c1cc(-c2ccco2)nc2ccccc12	2.0%	i	25.2	?	-19.7%
O=C(C1=C[C@@H](C2CCCCC2)C[C@@H](OCc2ccc(CO)cc2)O1)N1CCN(Cc2ccccc2)CC1	-25.5%	?	-59.0*	?	?
COc1ccc(Cl)cc1S(=O)(=O)NC(C)c1cnn(-c2ccccn2)c1C (stereo unspecified)	.	i	11.0	i	.
C=CCN1C(=O)C(O)(CC(=O)c2ccco2)c2cc(Br)ccc21 (stereo unspecified)	13µM*	i	64.2	?	?
CCOC(=O)c1cccc2c1-c1ccccc1/C2=N/O	1.6%	i	-54.0*	i	12.3%
COCc1cccc(-c2csc(C(C)(O)c3cccc(F)c3)n2)c1 (stereo unspecified)	.	i	15.3	i	.
O=C(NCC1CCN(Cc2ccccc2F)CC1)Nc1cccc(Br)c1	-0.1%	i	-84.0*	?	-5.5%
CCC(C)c1ccc(OCCCCN2CCOCC2)cc1 (stereo unspecified)	2.1%	i	4.2	i	27.7%
CSc1ncccc1C(=O)Nc1ccccc1N1CCOCC1	-11.0%	i	26.3	20.6µM*	1.3%
COC(=O)N1C(=O)[C@@](c2ccccc2)(C2CCCCC2)N1C(=O)OC	-14.6%[9.22 µM]	i	-102.8*	i	14.6µM*
CN(C)S(=O)(=O)c1cccc(NC(=O)c2cc(-c3cccs3)nn2-c2cccc(Cl)c2)c1	-17.9%	9.2µM*	0.0	2.31µM*	-8.9%
SMILES	SW480 rereplic	KB-3-1 tox	IL-1B inflam inh	KB-V1 MDR tox	MCF10A rerep
CCc1cccc(NC(=O)Cn2nc3c4cc(F)ccc4n(Cc4cccc(C)c4)cc-3c2=O)c1	.	?	.	i	.
COc1ccc(C(=O)Nc2ccc(S(=O)(=O)N3CCCCC3C)cc2)c(OC)c1OC (stereo unspecified)	0.2%	i	-59.5*	i	9.1%
N#Cc1cc2c(nc1S(=O)(=O)Cc1ccccc1)CCCC2	-0.5%	i	-6.7	i	-2.8%
CC(=O)c1sc(N/N=C\c2c(O)ccc3ccccc23)nc1C	3.26µM*	?	74.3	i	?
O=C(Cn1c(C(F)(F)F)nc2ccccc21)N=Nc1c(O)[nH]c2ccc(Br)cc12	1.2%	i	27.6	i	0.3%
COCCN(C(=O)c1cc(CN2C(=O)c3ccccc3C2=O)ccc1OC)c1c(N)n(CC(C)C)c(=O)[nH]c1=O	-36.1%	i	0.0	i	?
CCCn1nc(C(=O)Nc2cccc(S(=O)(=O)N(C)c3ccccc3)c2)c2ccccc2c1=O	14.0%	i	26.1	i	3.7%
CCOc1ccc(CCNC(=O)CS(=O)(=O)Cc2nc(-c3ccccc3F)oc2C)cc1	-1.9%	i	-60.7*	?	-1.7%
CCOc1cc(CNc2ccc(O)cc2)cc(Br)c1OCc1ccccc1F	?	i	-63.5*	i	?
CCn1c(=O)c(=O)[nH]c2cc(C(=O)N3CCN(Cc4ccc5c(c4)OCO5)CC3)ccc21	-32.6%	i	-4.9	i	5.17µM*
O=S(=O)(NC1CCCCC1)c1ccc(Cl)nc1	0.6%	i	8.7	i	-11.7%
O=C(CN(c1ccc(F)cc1)S(=O)(=O)c1ccccc1)NCCSC1CCCCC1	4.3%	?	-58.9*	i	14.4%
CCOC(=O)C[C@H]1c2ccccc2S(=O)(=O)N1Cc1ccc(Cl)cc1	-2.1%	?	14.4	16.4µM*!	17.7%
CCOc1c(Br)cc(CNc2ccc3c(c2)OCCO3)cc1OC	5.8µM*	2.06µM*	2.4	4.11µM*	1.3µM*
CC[C@H](CO)Oc1cc(NCc2ccc(Cl)c(Cl)c2)c2ncn(C(C)C)c2c1	17.7%	?	-19.8	i	20.6µM*
Cc1oc2c(C)c(O)ccc2c(=O)c1-c1cnn(-c2ccccc2)c1	-1.2%	i	32.5	i	?
Cc1cc([N+](=O)[O-])ccc1N(C)C	-1.9%	i	7.0	i	-1.7%
CN(Cc1ccccc1)C(=O)COC(=O)CCC(=O)c1ccc(Cl)cc1	0.0%	.	5.4	.	-8.0%
CCOc1ccc(NC(=O)Cn2c(=O)n(Cc3ccco3)c(=O)c3ccc(C(=O)NC4CCCC4)cc32)cc1	.	i	.	?	.
CCCc1cc(=O)[nH]c(Nc2ccc(O)cc2C)n1	.	i	.	i	.
CCOC(=O)C1(Cc2ccccc2)CCN(Cc2cccc3c2OCO3)CC1	5.7%	i	-52.9*	?	?
COc1ccc(-n2nc(-c3ccc(C)cc3)c3cnc4cc(F)c(F)cc4c32)cc1	.	i	.	i	.
CC(=O)NC12CC3CC(C1)CC(C(=O)N1CCN(S(=O)(=O)c4cccc(F)c4)CC1)(C3)C2	-1.3%	i	9.7	i	0.3%

Bioassay records as filed in PubChem BioAssay.
